Measurements from PubChem BioAssay (Tox21).
Records with an inconclusive call do not appear. The source made the active and inactive calls. Unless noted, calls come from the whole dose curve; as a rule, active = well fitted curve in the direction sought with a large enough effect in the repeat runs; inconclusive = weak or mixed curves; inactive = no such curve, though single readings can be large; an effect the other way counts as inactive or inconclusive.

What was measured:
[1] = qHTS assay to identify small molecule antagonists of the estrogen related receptor signaling pathway with the pleiotropic PPARgamma coactivator (PGC) from Tox21 10K library (AID 1224841; call rule not given here; note: actives are mostly falling curves and most rising ones were filed inactive; nearly all actives have a fitted effect of over 50% in size)
In short: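 In the PGC/ERR line, DMSO solutions of test chemicals are pin-delivered to 2,000 cells/well six hours after dispensing. Following eighteen hours' incubation, One-Glo reagent is added and luminescence recorded.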

[2] = qHTS assay to identify small molecule agonists of the estrogen related receptor signaling pathway with the pleiotropic PPARgamma coactivator (PGC) from Tox21 10K library (AID 1224842); note: nearly all actives have a fitted effect of over 15% in size
In short: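 Luminescence from One-Glo (30 min, room temperature) measured after PGC/ERR cells had 18 h at 37 C with pinned compound (23 nL in DMSO). Cells had been seeded at 2,000 per well and pre-incubated 6 h.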

[3] = target: Thyrotropin receptor (Homo sapiens) (UniProt P16473); test: qHTS assay to identify small molecule agonists of the thyroid stimulating hormone receptor (TSHR) signaling pathway (AID 1224843; calls by dose curve; note: nearly all actives have a fitted effect of over 45% in size)
In short: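 A cell-based cAMP HTRF format was run in TSHR-transfected HEK293 cells, 800 per well. Treatment: 30 min, room temperature. Detection: 1 h with labelled cAMP and anti-cAMP cryptate. Concentration-response over 15 points, three replicates.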

[4] = qHTS assay to identify small molecule agonists of the hypoxia (HIF-1) signaling pathway - cell viability counter screen (AID 1224844; calls by dose curve; note: nearly all actives have a fitted effect of over 50% in size)
In short: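 Same wells as the HIF-1 reporter screen; ME-180 cells carrying HRE-bla, 17 hr treatment at 37C; CellTiter-Glo luminescence read after 30 min at room temperature.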

[5] = qHTS assay to identify small molecule agonists of H2AX (AID 1224845; active = well fitted activation curve with a large enough effect in the signal ratio in the repeat runs, not every such curve was filed as active; the % refers to the signal ratio)
In short: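 Phospho-H2AX Ser139 measured by HTRF (ex 320 nm; em 665 and 620 nm) after 24 hr antibody incubation. Compounds, 15 concentrations, 0.76% DMSO, were applied to CHO-K1 cells for 3hr at 37C before lysis.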

[6] = qHTS assay to identify small molecule agonists of the hypoxia (HIF-1) signaling pathway (AID 1224846; active = well fitted activation curve with a large enough effect in the signal ratio in the repeat runs, not every such curve was filed as active; the % refers to the signal ratio)
In short: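 In ME-180 cells bearing an HRE-bla construct, 17 h treatment with DMSO-dissolved compounds at 37C was followed by CCF4-AM loading to quantify reporter induction.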

[7] = qHTS assay to identify small molecule antagonists of the estrogen related receptor (ERR) signaling pathway from Tox21 library (AID 1224848); note: nearly all actives have a fitted effect of over 50% in size
In short: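 ERR cell line, 2,000 cells/well. 6 h settle, then compound (DMSO) added; 18 h at 37 C; ONE-Glo luminescence after 30 min RT.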

[8] = qHTS assay to identify small molecule agonists of the estrogen related receptor (ERR) signaling pathway from Tox21 library (AID 1224849; calls by dose curve; note: nearly all actives have a fitted effect of over 15% in size); settings: ERR reporter cell line, ONE-Glo luciferase, 18 h; at 92.4 µM (top of the series) unless noted
In short: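 Reporter cells (ERR, NTP source) treated with Tox21 10K compounds 18 h, 37 C. Readout: ONE-Glo luminescence, 30 min RT.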

[9] = qHTS RealTime-Glo MT Cell Viability Assay in HepG2 cells - 24 hour (AID 1224867); note: nearly all actives have a fitted effect of over 50% in size
In short: (§1)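 Viability was tracked continuously by NanoLuc luminescence from prosubstrate reduced by living HepG2 cells, at successive time points over 40 h of compound exposure. Cells with reagent were preincubated 5 h at 37 °C before compound addition.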

[10] = qHTS RealTime-Glo MT Cell Viability Assay in HEK293 cells - 32 hour (AID 1224868)
In short: (§2)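 Viability tracked continuously by luminescence as live cells reduce a prosubstrate for NanoLuc; HEK293 cells preincubated 5 h, compound-treated at 37 C, and read at 0, 8, 16, 24, 32 and 40 h.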

[11] = A CellTox Green Cytotoxicity Assay to monitor cytotoxicity in HEK293 cells - 0 hour (AID 1224869); note: nearly all actives have a fitted effect of over 50% in size
In short: (§3)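 Homogeneous no-lysis format: HEK293 cell suspension mixed with CellTox Green reagent, seeded, incubated 5 h at 37 C/5% CO2, then dosed by pintool with compound in DMSO.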

[12] = qHTS RealTime-Glo MT Cell Viability Assay in HepG2 cells - 40 hour (AID 1224870); note: nearly all actives have a fitted effect of over 50% in size
In short: (§4)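 Real-time viability: cells seeded at 600 per well together with NanoLuc and cell-permeant prosubstrate, compounds added after 5 h incubation. Luminescence tracked at 0, 8, 16, 24, 32 and 40 h of exposure.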

[13] = A CellTox Green Cytotoxicity Assay to monitor cytotoxicity in HEK293 cells - 40 hour (AID 1224871); note: nearly all actives have a fitted effect of over 45% in size
In short: as §3

[14] = qHTS RealTime-Glo MT Cell Viability Assay in HepG2 cells - 8 hour (AID 1224873); note: nearly all actives have a fitted effect of over 55% in size
In short: as §4

[15] = qHTS RealTime-Glo MT Cell Viability Assay in HEK293 cells - 40 hour (AID 1224874); settings: RealTime-Glo luminescence, stronger effect = lower value; note: nearly all actives have a fitted effect of over 50% in size
In short: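 Measured as luminescence from the same continuously cultured HEK293 wells at successive time points (0, 8, 16, 24, 32, 40 h) after compound addition. Reagent present from seeding; dosing at 5 h; incubation 37 C.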

[16] = A CellTox Green Cytotoxicity Assay to monitor cytotoxicity in HEK293 cells - 24 hour (AID 1224875); note: nearly all actives have a fitted effect of over 45% in size
In short: as §3

[17] = A CellTox Green Cytotoxicity Assay to monitor cytotoxicity in HepG2 cells - 16 hour (AID 1224876); note: nearly all actives have a fitted effect of over 45% in size
In short: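 Fluorescent DNA-binding dye, 600 HepG2 cells/well, 5 h preincubation then compound in DMSO; same plates read at 0–40 h, 37 C.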

[18] = qHTS RealTime-Glo MT Cell Viability Assay in HepG2 cells - 32 hour (AID 1224877); note: nearly all actives have a fitted effect of over 55% in size
In short: as §1

[19] = qHTS assay to identify small molecule agonists of H2AX - cell viability counter screen (AID 1224847; calls by dose curve;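 note: wild-type CHO-K1 cells; top concentration of the series differs between compounds; nearly all actives have a fitted effect of over 30% in size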)
In short: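 Counter-screen for viability: CellTiter-Glo ATP luminescence read after 3 h compound treatment (15-point titration, 0.76% DMSO final) of CHO-K1 cells at 37C, with 30 min room-temperature reagent incubation.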

[20] = qHTS RealTime-Glo MT Cell Viability Assay in HEK293 cells - 16 hour (AID 1224872)
In short: as §2
% is set by controls: 0 for no effect and ±100 for the full control effect.

Chain of Thyrotropin receptor (Homo sapiens) (P16473 whole entry, looked up): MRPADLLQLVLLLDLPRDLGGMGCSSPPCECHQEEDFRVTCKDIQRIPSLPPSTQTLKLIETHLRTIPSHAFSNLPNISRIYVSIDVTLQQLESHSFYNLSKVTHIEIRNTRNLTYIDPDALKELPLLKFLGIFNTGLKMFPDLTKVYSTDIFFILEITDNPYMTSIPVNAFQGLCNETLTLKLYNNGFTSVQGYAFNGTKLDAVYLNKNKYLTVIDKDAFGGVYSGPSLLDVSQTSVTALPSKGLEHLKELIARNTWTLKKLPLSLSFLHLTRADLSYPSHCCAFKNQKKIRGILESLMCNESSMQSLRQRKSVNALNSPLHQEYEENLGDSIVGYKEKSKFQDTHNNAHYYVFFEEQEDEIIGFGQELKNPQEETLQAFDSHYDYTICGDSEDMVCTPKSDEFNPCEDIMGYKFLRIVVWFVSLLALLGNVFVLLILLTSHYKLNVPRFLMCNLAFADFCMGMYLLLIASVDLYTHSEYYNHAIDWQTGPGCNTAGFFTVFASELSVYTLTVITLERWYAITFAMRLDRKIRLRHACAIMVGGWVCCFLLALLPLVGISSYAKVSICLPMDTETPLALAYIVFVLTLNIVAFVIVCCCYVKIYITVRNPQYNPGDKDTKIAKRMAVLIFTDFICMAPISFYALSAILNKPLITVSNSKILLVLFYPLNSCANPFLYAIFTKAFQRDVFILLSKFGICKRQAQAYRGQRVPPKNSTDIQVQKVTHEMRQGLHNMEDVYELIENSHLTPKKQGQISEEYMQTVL

CCCCCCC(=O)c1ccccc1
inactive: Potency [1] | Potency [2] | Potency [3] | outcome [4] | outcome [5] | outcome [6] | outcome [7] | activity change, positive = activation [8] 3.5% | outcome [9] | outcome [10] | outcome [11] | outcome [12] | Potency [13] | outcome [14] | max response [15] -0.886% | Potency [16] | Potency [17] | outcome [18]

CC[C@@]1(c2ccccc2)NC(=O)N(C)C1=O
inactive: Potency [1] | Potency [2] | Potency [3] | outcome [4] | outcome [5] | outcome [19] | outcome [7] | activity change, positive = activation [8] 3.28% [at 42.5 µM] | outcome [9] | outcome [10] | outcome [11] | outcome [12] | outcome [20] | outcome [14] | max response [15] 14.4% | Potency [16] | Potency [17] | outcome [18]

CCCCCCCCOCCC#N
inactive: Potency [1] | Potency [2] | Potency [3] | outcome [4] | outcome [5] | outcome [6] | outcome [19] | outcome [7] | activity change, positive = activation [8] 3% | outcome [9] | outcome [10] | outcome [12] | outcome [20] | outcome [14] | max response [15] -1.56% | Potency [17] | outcome [18]

O=S(=O)(O)c1cc(I)c(O)c2ncccc12
inactive: Potency [1] | Potency [2] | Potency [3] | outcome [4] | outcome [6] | outcome [7] | activity change, positive = activation [8] 2.69% [at 42.5 µM] | outcome [9] | outcome [10] | outcome [11] | outcome [12] | outcome [20] | outcome [14] | Potency [16] | Potency [17] | outcome [18]

CCCCOCCCC
inactive: Potency [1] | Potency [2] | Potency [3] | outcome [4] | outcome [5] | outcome [6] | outcome [7] | activity change, positive = activation [8] 4.99% | outcome [9] | outcome [10] | outcome [11] | outcome [12] | outcome [20] | outcome [14] | max response [15] 8.08% | Potency [17] | outcome [18]

Cc1ccc(OC(=O)CC(C)C)cc1
inactive: Potency [1] | Potency [2] | Potency [3] | outcome [4] | outcome [5] | outcome [6] | outcome [19] | outcome [7] | activity change, positive = activation [8] -0.118% | outcome [9] | outcome [11] | outcome [12] | outcome [20] | outcome [14] | max response [15] 3.9% | Potency [16] | Potency [17] | outcome [18]

COC(=O)/C=C(\C)CCC=C(C)C
inactive: Potency [1] | Potency [2] | Potency [3] | outcome [4] | outcome [5] | outcome [6] | outcome [7] | activity change, positive = activation [8] 1.22% | outcome [9] | outcome [10] | outcome [12] | Potency [13] | outcome [14] | Potency [16] | Potency [17] | outcome [18]

CC(C)(Sc1cc(C(C)(C)C)c(O)c(C(C)(C)C)c1)Sc1cc(C(C)(C)C)c(O)c(C(C)(C)C)c1
inactive: Potency [1] | Potency [2] | Potency [3] | outcome [4] | outcome [5] | outcome [19] | outcome [7] | activity change, positive = activation [8] 3.41% [at 42.5 µM] | outcome [9] | outcome [11] | outcome [12] | Potency [13] | outcome [14] | max response [15] 3.52% | Potency [16] | Potency [17] | outcome [18]

CCCCCCCCCCCC(C)=O
inactive: Potency [1] | Potency [2] | Potency [3] | outcome [4] | outcome [5] | outcome [6] | outcome [19] | outcome [7] | activity change, positive = activation [8] -0.269% | outcome [9] | outcome [10] | outcome [11] | outcome [12] | Potency [13] | outcome [20] | outcome [14] | max response [15] 0.63% | Potency [16] | Potency [17] | outcome [18]

N[C@H]1C(O)O[C@H](CO)[C@@H](O)[C@@H]1O (some centres undefined)
inactive: Potency [1] | Potency [2] | Potency [3] | outcome [4] | outcome [5] | outcome [6] | outcome [19] | outcome [7] | activity change, positive = activation [8] 3.25% [at 42.5 µM] | outcome [9] | outcome [10] | outcome [11] | outcome [12] | outcome [14] | max response [15] -1.72% | Potency [16] | Potency [17] | outcome [18]

CCCCN1C(=O)c2ccccc2C1=O
inactive: Potency [1] | Potency [2] | Potency [3] | outcome [4] | outcome [5] | outcome [6] | outcome [7] | activity change, positive = activation [8] 6.09% | outcome [9] | outcome [10] | outcome [12] | Potency [13] | outcome [20] | outcome [14] | max response [15] -3.23% | Potency [16] | outcome [18]

N=C(N)S(=O)O
inactive: Potency [1] | Potency [2] | Potency [3] | outcome [4] | outcome [5] | outcome [6] | outcome [19] | outcome [7] | activity change, positive = activation [8] 2.21% | outcome [9] | outcome [10] | outcome [11] | outcome [12] | Potency [13] | outcome [20] | outcome [14] | max response [15] 11.7% | Potency [16] | Potency [17] | outcome [18]

CC1(C)CC(N)CC(C)(C)N1
inactive: Potency [1] | Potency [2] | Potency [3] | outcome [4] | outcome [6] | outcome [19] | outcome [7] | activity change, positive = activation [8] 4.2% | outcome [9] | outcome [10] | outcome [12] | Potency [13] | outcome [20] | outcome [14] | Potency [16] | Potency [17] | outcome [18]

CCC(C)(C)C
inactive: Potency [1] | Potency [2] | Potency [3] | outcome [4] | outcome [5] | outcome [6] | outcome [19] | outcome [7] | activity change, positive = activation [8] -3.65% | outcome [9] | outcome [10] | outcome [11] | outcome [12] | Potency [13] | outcome [20] | outcome [14] | max response [15] 2.63% | Potency [16] | Potency [17] | outcome [18]
